These results are taken from the supplement of paper PMC13380429.

For assay [1], the system named is Vero E6 infected with SARS-CoV-2. In words: morphology score (similarity to uninfected cells); higher = more like uninfected cells. The following applies: 24 h.
Assay [2] shares this test system. In words: SARS-CoV-2 infection rate relative to infected DMSO; higher = more infection, active = 60 or less. The following applies: 24 h.

Structures can show the parent of a compound that is named as a salt.

As to `N[C@H]1CC[C@H](N[C@@H]2C[C@H]2c2ccccc2)CC1` (10 µM), the morphology score in assay [1] is 0.432. The SARS-CoV-2 infection rate in assay [2] was 79.5% (inactive).
`CC(=O)N[C@H]1[C@@H](O)[C@H](O)[C@@H](CO)O[C@@H]1O` [N-acetylmannosamine] (10 µM) yielded a morphology score in assay [1] of 0.18. The SARS-CoV-2 infection rate in assay [2] was 100% (inactive).
In turn, `Cc1ccc2c(Br)cc(Br)c(OC(=O)c3ccccc3)c2n1` [broxaldine] (0.833333 µM) yielded a morphology score in assay [1] of 0.246. Besides, in assay [2], the SARS-CoV-2 infection rate is 103% (inactive).
`C=C1C[C@@]2(O)O[C@@]3(C[C@H]2C(C)C)[C@@H](C)CC[C@@H]13` [curcumol] (10 µM) came in with a morphology score in assay [1] of 0.157. The SARS-CoV-2 infection rate in assay [2] is 106% (inactive).
For `Cc1ccc(S(=O)(=O)OCC(=O)Nc2ccc(C(=O)O)c(O)c2)cc1` [STAT3-inhibitor-VI] (10 µM), in that order: 0.0369 and 110% (inactive).
In turn, `CCOC(=O)c1c(C)[nH]c2ccc3c(c12)CN1CCc2cc(OC)ccc2C1O3` (stereo not drawn) (10 µM) yielded a morphology score in assay [1] of 0.729. Also, in assay [2], the SARS-CoV-2 infection rate is 28.5% (active).
For `c1cnc(SCc2cccnc2)nc1` [tasuldine] (10 µM), the morphology score in assay [1] came to 0.175. Moreover, the SARS-CoV-2 infection rate in assay [2] is 99.5% (inactive).
As for `COC(=O)Nc1ccc(-c2nc(N3CCOCC3)c3cnn(C4CCN(Cc5cccnc5)CC4)c3n2)cc1` (10 µM), in assay [1], the morphology score is -0.198. Moreover, the SARS-CoV-2 infection rate in assay [2] was 104% (inactive).
For the molecule `NC(=O)NC1NC(=O)NC1=O` (stereo not drawn) [allantoin] (10 µM), in assay [1], the morphology score is -0.0426. The SARS-CoV-2 infection rate in assay [2] is 104% (inactive).
The molecule `c1cnc(N2CCN(Cc3ccc4c(c3)OCO4)CC2)nc1` [piribedil] (10 µM) gave a morphology score in assay [1] of 0.0979. The SARS-CoV-2 infection rate in assay [2] is 98.5% (inactive).
As for `COc1cc(N2CCOCC2)ccc1Nc1ncc(Cl)c(Nc2ccccc2NS(C)(=O)=O)n1` (10 µM), the morphology score in assay [1] was -0.034. In assay [2], the SARS-CoV-2 infection rate is 103% (inactive).
Molecule `CCn1cc(-c2cccc(C(F)(F)F)c2)c2sc(C(=N)NC3CCS(=O)(=O)CC3)cc2c1=O` (10 µM) gave a morphology score in assay [1] of -0.122. The SARS-CoV-2 infection rate in assay [2] was 110% (inactive).
Regarding `Cc1ccc(-c2ccc(F)cc2COc2ccc(CCC(=O)O)cc2)cc1` (10 µM), in assay [1], the morphology score is -0.174. Moreover, in assay [2], the SARS-CoV-2 infection rate is 100% (inactive).
For `CN1CC(=O)N=C1NC(=O)Nc1cccc(Cl)c1` [fenobam] (10 µM), in that order: -0.115 and 107% (inactive).
Molecule `COC(F)(F)C(Cl)Cl` [methoxyflurane] (10 µM) came in with a morphology score in assay [1] of 0.106. Besides, in assay [2], the SARS-CoV-2 infection rate is 100% (inactive).
The corresponding values for `COC1=CC(=O)C[C@@H](C)[C@]12Oc1c(Cl)c(OC)cc(OC)c1C2=O` [griseofulvin] (10 µM) are 0.0707 and 104% (inactive).
In turn, `O=C(CCCCCCC(=O)Nc1cccnc1)NO` [pyroxamide] (0.833333 µM) gave a morphology score in assay [1] of 0.0384. The SARS-CoV-2 infection rate in assay [2] is 104% (inactive).
The corresponding values for `CC(C)=CCC/C(C)=C/CC/C(C)=C/CSc1ccccc1C(=O)O` [salirasib] (10 µM) are 0.161 and 89% (inactive).
Take `CN(C)CC/C=C1/c2ccccc2COc2ccc(CC(=O)O)cc21` [Olopatadine hydrochloride (Opatanol)] (10 µM): the morphology score in assay [1] amounted to 0.105. For the same molecule, the SARS-CoV-2 infection rate in assay [2] is 111% (inactive).
In turn, `CN(C)[C@@H]1CCc2[nH]c3ccc(NC(=O)c4ccc(F)cc4)cc3c2C1` (10 µM) returned a morphology score in assay [1] of 0.438. For the same molecule, the SARS-CoV-2 infection rate in assay [2] is 70.5% (inactive).
The molecule `Nc1nccc(/C=C/c2ccccc2)n1` (10 µM) returned a morphology score in assay [1] of 0.324. Moreover, the SARS-CoV-2 infection rate in assay [2] is 93% (inactive).
On to `COc1ccc2c(c1)[C@]13CCCC[C@@H]1[C@H](C2)N(C)CC3` [dextromethorphan] (10 µM), for which the morphology score in assay [1] is -0.0426. Further, the SARS-CoV-2 infection rate in assay [2] was 112% (inactive).
For the molecule `C[C@@H]1COCCN1c1cc(C2([S@](C)(=N)=O)CC2)nc(-c2ccnc3[nH]ccc23)n1` (0.833333 µM), in assay [1], the morphology score was determined as 0.0164. For the same molecule, the SARS-CoV-2 infection rate in assay [2] was 90% (inactive).
For `COc1ccc2[nH]c(-c3ccccc3)c(CCNC(C)=O)c2c1` [2-phenylmelatonin] (10 µM), in that order: 0.062 and 107% (inactive).
With `COC(=O)N[C@H](C(=O)N1CCC[C@H]1c1ncc(-c2ccc(-c3ccc(-c4cnc([C@@H]5CCCN5C(=O)[C@@H](NC(=O)OC)C(C)C)[nH]4)cc3)cc2)[nH]1)C(C)C` [daclatasvir] (10 µM), the morphology score in assay [1] is 0.0693. In addition, the SARS-CoV-2 infection rate in assay [2] was 90.5% (inactive).
Molecule `CC(=O)[C@H]1CC[C@H]2[C@@H]3C[C@H](C)C4=CC(=O)CC[C@]4(C)[C@H]3[C@@H](O)C[C@]12C` [medrysone] (10 µM) returned a morphology score in assay [1] of 0.0629. The SARS-CoV-2 infection rate in assay [2] was 106% (inactive).
In turn, `COc1ccc2[nH]c([S+]([O-])Cc3ncc(C)c(OC)c3C)nc2c1` (stereo not drawn) [omeprazole-magnesium] (10 µM) displayed a morphology score in assay [1] of -0.138. Also, in assay [2], the SARS-CoV-2 infection rate was 116% (inactive).
With `CCCCCCCCCCCC[N+](C)(C)CCOc1ccccc1` [domiphen] (10 µM), the morphology score in assay [1] is 0.0254. In addition, the SARS-CoV-2 infection rate in assay [2] is 87% (inactive).
The corresponding values for `C[C@]12CC[C@@H]3c4ccc(O)cc4CC[C@H]3[C@@H]1CCC2=O` [estrone] (10 µM) are -0.145 and 108% (inactive).
